In PubChem BioAssay (Tox21) one finds Potency data, which are given here for 6 compounds.

The nature of assay [1]: qHTS assay to identify small molecule antagonists of the thyroid receptor (TR) signaling pathway - cell viability counter screen (AID 743064). Also: nearly all actives have a fitted effect of over 50% in size. The method in brief: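 Counter screen for cytotoxicity: compound plus T3 (1 nM final) on GH3.TRE-Luc cells, 23.5 h at 37 °C, then fluorescence viability readout with CellTiter-Fluor.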
For orientation: In qHTS, concentration-response curves come from the screen itself.

A short description of assay [2]: qHTS assay to identify small molecule antagonists of the thyroid receptor (TR) signaling pathway (AID 743065). Also: nearly all actives have a fitted effect of over 55% in size. Also: potency is read from the fitted curve at half-maximal effect. The method in brief: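 GH3.TRE-Luc rat pituitary cells carrying two TR response elements driving luciferase were plated for 4 h, given compound plus 1 nM T3 (final), and incubated 23.5 h at 37 C. ONE-Glo luminescence measured reporter inhibition; CellTiter-Fluor fluorescence tracked cytotoxicity.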

For assay [3], the system named is thyroid hormone receptor (rat, GH3 cells). The assay is described as follows: qHTS assay to identify small molecule agonists of the thyroid receptor (TR) signaling pathway (AID 743066; calls by dose curve).
Assay [4] deals with Estrogen receptor (Homo sapiens) (UniProt P03372). The assay is described as follows: qHTS assay to identify small molecule antagonists of the estrogen receptor alpha (ER-alpha) signaling pathway (AID 743069; active = well fitted curve in the direction sought with a large enough effect in the signal ratio in the repeat runs, not every such curve was filed as active; inconclusive = weak or mixed curves, or effect the other way; inactive = no such curve, though single readings can be large or run the other way; the % refers to the signal ratio). In short, it runs like this:
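Estradiol-stimulated ER-alpha-UAS-bla HEK293 cells, 18 hr compound exposure at 37C. LiveBLAzer B/G substrate, 2 hr RT, fluorescence read.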

Assay [5] can be described thus: qHTS assay to identify small molecule antagonists of the estrogen receptor alpha (ER-alpha) signaling pathway - cell viability counter screen (AID 743074; calls by dose curve;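 also: HEK293 cells carrying ER-alpha-UAS-bla reporter stimulated with 17beta-estradiol; nearly all actives have a fitted effect of over 45% in size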).
In assay [6] the target is Estrogen receptor (Homo sapiens) (UniProt P03372). The assay is described as follows: qHTS assay to identify small molecule agonists of the estrogen receptor alpha (ER-alpha) signaling pathway (AID 743075; calls by dose curve;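 also: HEK293 GripTite cells with ER-alpha and UAS-driven beta-lactamase reporter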; also: potency is read from the fitted curve at half-maximal effect).
Sequence of Estrogen receptor (Homo sapiens) (P03372 whole entry, looked up): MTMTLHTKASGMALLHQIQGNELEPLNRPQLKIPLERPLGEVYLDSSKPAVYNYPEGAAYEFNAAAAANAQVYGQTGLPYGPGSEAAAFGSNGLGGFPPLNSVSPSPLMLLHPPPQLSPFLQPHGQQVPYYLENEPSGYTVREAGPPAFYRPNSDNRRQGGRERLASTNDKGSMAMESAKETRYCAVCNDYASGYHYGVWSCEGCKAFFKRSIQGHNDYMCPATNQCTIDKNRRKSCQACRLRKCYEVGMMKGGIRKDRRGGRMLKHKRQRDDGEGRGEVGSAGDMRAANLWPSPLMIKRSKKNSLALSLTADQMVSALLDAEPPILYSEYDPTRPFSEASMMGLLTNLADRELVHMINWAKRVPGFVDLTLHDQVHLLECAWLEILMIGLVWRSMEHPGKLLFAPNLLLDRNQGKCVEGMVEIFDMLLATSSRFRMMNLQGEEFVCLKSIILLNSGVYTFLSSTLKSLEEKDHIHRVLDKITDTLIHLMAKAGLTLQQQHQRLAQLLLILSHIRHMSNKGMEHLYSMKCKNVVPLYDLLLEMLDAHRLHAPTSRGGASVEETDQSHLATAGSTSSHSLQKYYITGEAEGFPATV
The target is the same in assay [7]. The assay can be described thus: qHTS assay to identify small molecule agonists of the estrogen receptor alpha (ER-alpha) signaling pathway using the BG1 cell line (AID 743079). Also: nearly all actives have a fitted effect of over 20% in size. Also: potency is read from the fitted curve at half-maximal effect. The note with it: BG1Luc4E2 cells, ERE-luciferase agonist, 22 h; activation: at 70.3 µM (top of the series) unless noted.
A short description of assay [8]: qHTS assay to identify small molecule antagonists of the estrogen receptor alpha (ER-alpha) signaling pathway using the BG1 cell line (AID 743080; calls by dose curve;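 also: BG1 cells stimulated with 17beta-estradiol alongside compound; nearly all actives have a fitted effect of over 25% in size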). The method in brief: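 Luminescence from a 4×ERE-luciferase reporter in BG1-Luc-4E2 cells served as read-out. Cells, pre-cultured 5 days in stripped-serum phenol-red-free medium, were exposed to compound with 17beta-estradiol co-stimulation for 21.5 h at 37 C.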

Assay [9] can be described thus: qHTS assay to identify small molecule antagonists of the estrogen receptor alpha (ER-alpha) signaling pathway using the BG1 cell line - cell viability counter screen (AID 743081).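 Also: compound given together with 17beta-estradiol as the ER stimulus; nearly all actives have a fitted effect of over 45% in size.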
The target of a further assay is Aromatase (Homo sapiens) (UniProt P11511). The assay can be described thus: qHTS assay to identify aromatase inhibitors (AID 743083). Also: nearly all actives have a fitted effect of over 55% in size. Also: potency is read from the fitted curve at half-maximal effect.
Sequence of Aromatase (Homo sapiens) (P11511 whole entry, looked up): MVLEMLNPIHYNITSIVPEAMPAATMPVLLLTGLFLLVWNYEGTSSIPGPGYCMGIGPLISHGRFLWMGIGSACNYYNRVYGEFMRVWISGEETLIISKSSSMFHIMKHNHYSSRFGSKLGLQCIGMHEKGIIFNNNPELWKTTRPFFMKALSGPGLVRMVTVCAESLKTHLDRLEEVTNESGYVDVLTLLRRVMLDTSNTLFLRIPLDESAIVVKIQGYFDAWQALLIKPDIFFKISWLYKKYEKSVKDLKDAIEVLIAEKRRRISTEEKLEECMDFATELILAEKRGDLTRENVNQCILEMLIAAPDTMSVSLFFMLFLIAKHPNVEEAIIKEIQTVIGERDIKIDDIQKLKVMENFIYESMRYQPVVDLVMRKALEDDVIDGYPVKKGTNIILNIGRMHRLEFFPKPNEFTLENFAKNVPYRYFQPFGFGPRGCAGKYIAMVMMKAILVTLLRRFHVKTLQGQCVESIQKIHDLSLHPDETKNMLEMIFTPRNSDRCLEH
Assay [10] can be described thus: qHTS assay to identify aromatase inhibitors - cell viability counter screen (AID 743084).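 Also: cells stimulated with testosterone during compound exposure; nearly all actives have a fitted effect of over 55% in size.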
Assay [11] has as its target Aryl hydrocarbon receptor (Homo sapiens) (UniProt P35869). The assay is described as follows: qHTS assay to identify small molecule that activate the aryl hydrocarbon receptor (AhR) signaling pathway (AID 743085). Also: nearly all actives have a fitted effect of over 15% in size. Also: potency is read from the fitted curve at half-maximal effect.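 As to activation: HG2L7.5c1 human HepG2 liver cells with stably integrated DRE-driven firefly reporter.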 In short, it runs like this: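 Measured in HG2L7.5c1 cells: CellTiter-Fluor signal (30 min incubation, 37C) for viability, then luciferase luminescence (30 min, room temperature). Compound contact time was 24 h at 37C, following a 5 h pre-incubation.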

Assay [12] is described as follows: qHTS assay to identify small molecule that activate the aryl hydrocarbon receptor (AhR) signaling pathway - cell viability counter screen (AID 743086).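 Also: HepG2 liver cells carrying the AhR DRE luciferase reporter; nearly all actives have a fitted effect of over 45% in size.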 The method in brief:
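HepG2-AhR-luc (HG2L7.5c1) cells, 4000/well, were preincubated 5 h at 37C, exposed to compound in qHTS format for 24 hr at 37C, then given CellTiter-Fluor for 30 min; viability was read as fluorescence in the reporter wells.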

Assay [13] has as its target Peroxisome proliferator-activated receptor gamma (Homo sapiens) (UniProt P37231). The assay can be described thus: qHTS assay to identify small molecule agonists of the peroxisome proliferator-activated receptor gamma (PPARg) signaling pathway (AID 743094; active = well fitted activation curve with a large enough effect in the signal ratio in the repeat runs, not every such curve was filed as active; inconclusive = weak or mixed curves, or effect the other way; inactive = no such curve, though single readings can be large or run the other way; the % refers to the signal ratio). The method in brief: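 Quantitative HTS agonist mode: stable HEK293H line with UAS-beta-lactamase reporter under PPARg control, 17 h compound exposure at 37C, fluorescence after 1 h FRET substrate loading at room temperature.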

For assay [14] the target is unchanged. The assay is described as follows: qHTS assay to identify small molecule antagonists of the peroxisome proliferator-activated receptor gamma (PPARg) signaling pathway (AID 743191; calls by dose curve; also: nearly all actives have a fitted effect of over 30% in size). In short, it runs like this:
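GeneBLAzer PPARg UAS-bla HEK293H cells carrying a UAS-driven beta-lactamase reporter were plated at 3000 cells/well, preincubated 5 h at 37C, then given compound for 17 h at 37C; LiveBLAzer B/G FRET substrate was read after 1 h at room temperature.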

Assay [15] is described as follows: qHTS assay to identify small molecule antagonists of the peroxisome proliferator-activated receptor gamma (PPARg) signaling pathway - cell viability counter screen (AID 743194). Also: nearly all actives have a fitted effect of over 55% in size. Conditions: Potency: co-treated with 50 nM rosiglitazone unless noted. In short, it runs like this: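 PPARg-UAS-bla HEK293H cells were plated, rested 5 h at 37 C, then treated with compounds plus rosiglitazone (50 nM final) for 17 h at 37 C; viability was then read by CellTiter-Glo luminescence after 30 min at room temperature.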

Assay [16] can be described thus: qHTS assay for small molecule agonists of the antioxidant response element (ARE) signaling pathway (AID 743202; active = well fitted activation curve with a large enough effect in the signal ratio in the repeat runs, not every such curve was filed as active; inconclusive = weak or mixed curves, or effect the other way; inactive = no such curve, though single readings can be large or run the other way; the % refers to the signal ratio; also: potency is read from the fitted curve at half-maximal effect). The method in brief:
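Compounds delivered in DMSO to ARE-bla HepG2 cells (2,000 cells/well, pre-incubated 5 h) and left 16 h at 37 C. LiveBLAzer B/G FRET substrate then added for 2 h at RT before fluorescence reading.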

A short description of assay [17]: qHTS assay for small molecule agonists of the antioxidant response element (ARE) signaling pathway - cell viability counter screen (AID 743203; calls by dose curve; also: nearly all actives have a fitted effect of over 55% in size). In short, it runs like this: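 Seeded at 2,000 cells/well, ARE-bla HepG2 cells were incubated 5 hrs before compound addition. After 16 hrs of treatment at 37C with 5% CO2, CellTiter-Glo reagent was added and luminescence read 30 min later.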

The nature of assay [18]: qHTS assay for small molecule activators of the heat shock response signaling pathway - cell viability counter screen (AID 743209). Also: nearly all actives have a fitted effect of over 50% in size. The method in brief: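 First, HSE-bla HeLa cells were seeded at 1500 cells/well and kept overnight at 37 C. Next, compounds were pinned in and incubated 5 h. After the FRET substrate step, CellTiter-Glo was added and luminescence read 30 min later.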

The nature of assay [19]: qHTS assay for small molecule activators of the heat shock response signaling pathway (AID 743210; active = well fitted activation curve with a large enough effect in the signal ratio in the repeat runs, with a control signal flat, not every such curve was filed as active; inconclusive = weak or mixed curves; the % refers to the signal ratio;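 also: HeLa cells with beta-lactamase reporter driven by heat shock elements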). In short, it runs like this: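 Reporter gene assay: HeLa cells stably bearing an HSE-bla construct, compound treatment 5 h at 37 C, LiveBLAzer substrate 2.5 h at RT, fluorescence intensity.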

Where “and” joins values, the source holds several entries; their conditions need not be identical. Identical values can stand only once. The source holds several records for some structures; these can differ, active in one and inactive in another. Calls of active or inactive are those of the source. Unless noted, calls follow the shape of the dose curve; as a rule, active = well fitted curve in the direction sought with a large enough effect in the repeat runs; inconclusive = weak or mixed curves; inactive = no such curve, though single readings can be large; an effect the other way counts as inactive or inconclusive.

Sequence of Peroxisome proliferator-activated receptor gamma (Homo sapiens) (P37231 whole entry, looked up): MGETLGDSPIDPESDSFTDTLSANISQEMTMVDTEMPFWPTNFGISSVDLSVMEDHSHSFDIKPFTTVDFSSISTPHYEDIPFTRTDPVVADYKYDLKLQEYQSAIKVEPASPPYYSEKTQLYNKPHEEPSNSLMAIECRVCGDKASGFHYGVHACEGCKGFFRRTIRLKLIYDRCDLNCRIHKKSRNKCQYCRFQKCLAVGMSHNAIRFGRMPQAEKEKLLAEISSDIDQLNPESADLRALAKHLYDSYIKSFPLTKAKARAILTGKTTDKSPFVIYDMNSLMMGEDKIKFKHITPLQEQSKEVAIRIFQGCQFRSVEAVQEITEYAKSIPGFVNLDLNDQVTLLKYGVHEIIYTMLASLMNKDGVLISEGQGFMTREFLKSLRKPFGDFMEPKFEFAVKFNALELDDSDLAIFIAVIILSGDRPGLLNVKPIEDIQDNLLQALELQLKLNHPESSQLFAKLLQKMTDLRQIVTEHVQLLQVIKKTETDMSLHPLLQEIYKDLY
Sequence of Aryl hydrocarbon receptor (Homo sapiens) (P35869 whole entry, looked up): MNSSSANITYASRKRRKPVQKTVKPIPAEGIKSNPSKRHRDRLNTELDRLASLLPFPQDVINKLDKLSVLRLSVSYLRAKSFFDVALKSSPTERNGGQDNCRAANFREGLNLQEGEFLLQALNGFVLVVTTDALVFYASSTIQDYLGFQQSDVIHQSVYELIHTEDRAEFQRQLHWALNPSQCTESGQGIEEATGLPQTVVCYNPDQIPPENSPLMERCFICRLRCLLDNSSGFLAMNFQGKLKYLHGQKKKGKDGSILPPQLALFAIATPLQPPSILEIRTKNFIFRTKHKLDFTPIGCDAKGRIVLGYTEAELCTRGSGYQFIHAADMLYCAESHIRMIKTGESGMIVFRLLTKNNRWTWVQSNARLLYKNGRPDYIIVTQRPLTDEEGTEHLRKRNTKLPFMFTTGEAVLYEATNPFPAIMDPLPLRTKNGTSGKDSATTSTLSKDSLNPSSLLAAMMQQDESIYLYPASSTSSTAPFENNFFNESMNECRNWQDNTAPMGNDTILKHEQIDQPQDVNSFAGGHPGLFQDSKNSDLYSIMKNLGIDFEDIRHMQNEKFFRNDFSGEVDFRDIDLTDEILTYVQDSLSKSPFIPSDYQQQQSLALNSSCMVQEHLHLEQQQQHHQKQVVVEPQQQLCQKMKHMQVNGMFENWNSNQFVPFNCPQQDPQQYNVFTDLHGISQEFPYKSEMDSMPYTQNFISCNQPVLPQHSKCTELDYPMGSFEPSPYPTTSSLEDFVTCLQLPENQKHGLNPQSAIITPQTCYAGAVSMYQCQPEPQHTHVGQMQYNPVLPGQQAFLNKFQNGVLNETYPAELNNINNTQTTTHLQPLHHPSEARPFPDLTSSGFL

In the case of `O=C(O)CF`, the Potency entry in [1], in [2], in assay [3], in assay [4], in assay [5] and in [6] was “inactive” throughout. For the same compound, the Potency entry (in assay [7]; in assay [8]; in assay [9]; with Aromatase (Homo sapiens); in assay [10]; in assay [11]) was “inactive” throughout. The Potency entry in [12], in [13], in [14], in [15], in assay [16] and in assay [17] was “inactive” each time. For the same compound, in assay [18], the Potency result was “inactive”.
As to `CCOP(=S)(OCC)SCn1c(=O)oc2cc(Cl)ccc21`, the Potency result in [1], in [3], in [4], in assay [5], in assay [6] and in assay [7] was “inactive” in each case. The Potency result in [8], in [9], in [10], in assay [12], in assay [13] and in assay [14] was “inactive” throughout. Moreover, the Potency entry in [17], in assay [18] and in assay [19] was “inactive” each time. Besides, the Potency in assay [2] was 68.6 µM (active); with Aromatase (Homo sapiens), 65.6 µM (active); in [11] it was 32.9 µM (active) and 61.1 µM (active); in [16] it was 9.69 µM (active).
Regarding `CCOC(=O)c1ccccc1N`, the Potency result in assay [1], in assay [2], in assay [3], in assay [4], in assay [5] and in assay [6] was “inactive” throughout. The Potency entry (in [7]; in [8]; in assay [9]; in the assay with Aromatase (Homo sapiens); in assay [10]; in assay [11]) was “inactive” in each case. The Potency entry in [12], in assay [13], in assay [15], in [16], in assay [17] and in assay [18] was “inactive” in each case. Also, in [19], the Potency result was “inactive”.
`ClC(Cl)=C(Cl)C(Cl)=C(Cl)Cl`: the Potency entry in assay [1], in [2], in [3], in assay [4], in assay [5] and in [6] was “inactive” each time. The Potency result (in assay [7]; in assay [8]; in [9]; in the assay with Aromatase (Homo sapiens); in assay [10]; in [11]) was “inactive” throughout. Moreover, the Potency entry in assay [12], in assay [13], in [14], in assay [15], in assay [16] and in assay [17] was “inactive” in each case. Further, the Potency result in assay [18] and in assay [19] was “inactive” throughout.
On to `CCC/C=N/O`, for which the Potency entry in assay [1], in assay [2], in assay [3], in assay [4], in assay [5] and in assay [6] was “inactive” each time. The Potency result (in assay [7]; in assay [8]; in assay [9]; with Aromatase (Homo sapiens); in [10]; in assay [11]) was “inactive” each time. Further, the Potency result in assay [12], in assay [13], in assay [15], in assay [16], in assay [17] and in assay [18] was “inactive” throughout. Further, the Potency entry in assay [19] is “inactive”.
With `O=NN(c1ccccc1)c1ccccc1`, the Potency result in [1], in assay [2], in [3], in assay [4], in assay [5] and in assay [8] was “inactive” in each case. Besides, the Potency result (in [9]; with Aromatase (Homo sapiens); in [10]; in assay [11]; in assay [12]; in assay [13]) was “inactive” throughout. Moreover, the Potency entry in assay [14], in assay [15], in [16], in [17], in assay [18] and in assay [19] was “inactive” in each case. Also, the Potency in assay [6] is 53.7 µM [inconclusive] (active) and inactive; in assay [7], 47.4 µM (active).
